# A number with no mark means an inactive call.
# Test system: Caenorhabditis elegans L1 (N2)
# Test: survival and reproduction score of C. elegans L1 (0: 0-10 living worms, 1: 11-20, 2: 21-50, 3: >50, 4: overgrown) (score 0-4); higher = more worms, less nematicidal, active = 1 or less; extreme values may be limits of the assay
# Conditions: 60 µM; 6 days; temperature: 20 °C
# Outline: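 After compound was pinned to 60 µM final (0.6% v/v DMSO) into wells with roughly 20 synchronized C. elegans N2 L1s and E. coli HB101 in liquid NGM, the sealed 96-well plates were shaken at 200 rpm for 6 days at 20 °C. Under a dissection microscope, survival and reproduction were graded ordinally by living worms per well. A grade of 0 stood for 0–10 worms and 4 for overgrown, starved wells; two biological replicates were averaged.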
row,Compound,survival and reproduction score
1,CCOc1ccccc1-c1nc(-c2ccc(Br)cc2)no1,3
2,c1cncc(-c2noc(-c3cccc4ccccc34)n2)c1,4
3,Clc1cccc(-c2nc(-c3cccnc3)no2)c1,2
4,Cc1cc(OC(C)c2nc(-c3ccccn3)no2)ccc1Cl (centres undefined),2
5,O=C(CSc1nnc(-c2ccco2)o1)c1ccc(Br)cc1,4
6,COc1ccc(-c2nc(-c3ccc(Cl)cc3)no2)cc1,4
7,CCc1ccc(OCc2nc(-c3ccccn3)no2)cc1,3
8,CC(C)c1ccc(OCc2nc(-c3ccncc3)no2)c(Br)c1,4
9,CCc1ccc(C(=O)Nc2ccccc2-c2nc(-c3cccnc3)no2)cc1,4
10,Brc1ccc(-c2noc(-c3ccco3)n2)o1,4
11,COc1cccc(-c2nnc(SCC(=O)Nc3cccc(C(F)(F)F)c3)o2)c1,4
12,COc1cccc(-c2nc(-c3ccc(F)cc3)no2)c1,4
13,c1ccc(-c2nnc(SCc3cccnc3)o2)cc1,4
14,CC(C)C(=O)Nc1ccccc1-c1nc(-c2cccnc2)no1,0 (active)
15,CCOc1ccccc1-c1nnc(SCC(=O)Nc2nccs2)o1,4
16,COc1ccc(Cl)cc1-c1nc(-c2ccccc2C)no1,4
17,COc1ccc(CCC(=O)Nc2ccc(-c3noc(-c4ccccc4C)n3)cc2)cc1,4
18,Cc1ccc(C(=O)Nc2ccccc2-c2nc(-c3ccncc3)no2)cc1C,4
19,Brc1ccc(-c2nc(-c3cccnc3)no2)cc1,0 (active)
20,Clc1ccc(-c2nnc(SCc3ccccc3)o2)c(Cl)c1,4

row,Compound,survival and reproduction score
1,COc1ccc(-c2noc(-c3cccc(Br)c3)n2)cc1,4
2,Cc1ccccc1-c1nnc(SCc2ccc(F)cc2)o1,3.5
3,Cc1cccc(OC(C)c2nc(-c3cccnc3)no2)c1 (centres undefined),4
4,N#Cc1ccc(CSc2nnc(-c3ccncc3)o2)cc1,4
5,COc1ccc(-c2noc(COc3ccc(Cl)cc3C)n2)cc1,4
6,Cn1c(SCc2nc(-c3ccc(Br)cc3)no2)nnc1-c1ccco1,4
7,COc1nc(-c2ccc(Cl)cc2)ccc1-c1noc(-c2ccncc2)n1,4
8,O=C(CSc1nnc(-c2ccncc2)o1)Nc1ccc(Cl)cc1Cl,4
9,COc1ccc(OC(C)c2nc(-c3cccnc3)no2)cc1 (centres undefined),4
10,COc1ccc(-c2nnc(SCc3cccc(C#N)c3)o2)cc1,4
11,Clc1cc(Br)ccc1OCc1nc(-c2ccccc2)no1,4
12,Brc1ccc(-c2noc(COc3ccc4c(c3)OCO4)n2)cc1,4
13,CCOc1ccc(-c2nc(-c3ccc(Cl)cc3)no2)cc1,3
14,COc1ccc(-c2nnc(SCC(=O)Nc3ccc(Cl)cc3Cl)o2)cc1,2
15,Clc1ccc(-c2nc(-c3cccnc3)no2)c(Cl)c1,2
16,Cc1cc(OCc2nc(-c3ccncc3)no2)c(C)c(C)c1Br,4
17,Cc1cc(Cl)ccc1NC(=O)CSc1nnc(-c2ccncc2)o1,4
18,Cc1ccc(-c2nnc(SCc3ccccc3)o2)cc1,0 (active)
19,Cc1cccc(-c2nnc(SCC(=O)NC(C)c3ccccc3)o2)c1 (centres undefined),4
